Growth data for eight compounds are collected here from PubChem BioAssay (NCI).

Molecules are shown by their SMILES. The panel holds about 83,000 compounds, 20% with a hit somewhere; the sample as a whole holds those more often.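 Negative percent growth values reflect cell death: -40 means 40% of the cells present at the start died, and -100 means all died.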 Values without a mark were called inactive. Active and inactive are the calls of the source. How the source made its calls: active means growth percent below 10; inactive means the rest.

Among the test systems are HCT-15 colon; HT29 colon; SNB-75 CNS; SNB-19 CNS; U251 CNS; PC-3 prostate; SK-MEL-5 melanoma; UACC-62 melanoma; LOX IMVI melanoma; SK-MEL-28 melanoma.
Holding throughout (assay): NCI-60 one-dose screen, 48 h (100 = growth as untreated, 0 = no growth, -100 = all killed)
What all share (conditions): 10 µM unless noted

As to `Cc1cc(C)cc(Nc2cc(C)nc3nc(C(F)(F)F)nn23)c1`, the growth with HCT-15 colon is 30.4%; in the assay with HT29 colon it was 41.5%; in the assay with SNB-75 CNS, 61.6%; in the assay with SNB-19 CNS, 45.7%; in the assay with U251 CNS it was 31.5%; in the assay on PC-3 prostate, 57.1%. For the same compound, the growth with SK-MEL-5 melanoma is 32.1%; in the assay on UACC-62 melanoma it was -33.8% (active); in the assay on LOX IMVI melanoma, 24.1%; in the assay on SK-MEL-28 melanoma, 50.8%.

`CCC1CCc2nc3sc(C(=O)Nc4cccc(F)c4)c(N)c3cc2C1` (stereo not given): the growth was 31.7% with HCT-15 colon; 33.5% in the assay on HT29 colon; 51.7% in the assay on SNB-75 CNS; 76.9% in the assay with SNB-19 CNS; 56.3% with U251 CNS; 63.6% in the assay with PC-3 prostate. Moreover, the growth is 41.9% in the assay on SK-MEL-5 melanoma, 39.5% in the assay with UACC-62 melanoma, 61.3% with LOX IMVI melanoma and 59.7% with SK-MEL-28 melanoma.

`Cc1nn(-c2ccc(Cl)cc2)c(=O)n1CCN1CCOCC1`: the growth in the assay with HCT-15 colon was 74.2%; with HT29 colon, 104%; with SNB-75 CNS, 7.65% (active); with SNB-19 CNS, 58.7%; with U251 CNS, 42.9%; with PC-3 prostate, 80.8%. For the same compound, the growth in the assay on SK-MEL-5 melanoma was 80.3%; with UACC-62 melanoma, 82.8%; in the assay with LOX IMVI melanoma, 81.6%; in the assay on SK-MEL-28 melanoma, 92.9%.

As to `Cn1nc(C(F)(F)F)cc1-c1cc(Cl)c(OCc2ccc(Cl)cc2)c(-c2ccc(Cl)c(C(F)(F)F)c2)c1O`, the growth in the assay with HCT-15 colon is 6.63% (active); in the assay on HT29 colon, 5.38% (active); with SNB-75 CNS, -8.74% (active); in the assay on SNB-19 CNS it was 17.4%; in the assay on U251 CNS, 8.94% (active); with PC-3 prostate, 7.86% (active). Also, the growth is -53.3% (active) in the assay with SK-MEL-5 melanoma, 4.43% (active) with UACC-62 melanoma, 12.4% with LOX IMVI melanoma and 13.7% in the assay on SK-MEL-28 melanoma.

Regarding `Nc1nc2c(c3ncccc13)C(c1ccccc1)Cc1ncccc1-2` (stereo not given), the growth with HCT-15 colon was 46.1%; in the assay with HT29 colon it was 56.9%; with SNB-75 CNS, 71.2%; in the assay with SNB-19 CNS it was 91.8%; with U251 CNS, 72.2%; in the assay on PC-3 prostate, 73.9%. Besides, the growth in the assay with SK-MEL-5 melanoma is 53.1%; in the assay on UACC-62 melanoma, 59.4%; in the assay with LOX IMVI melanoma, 70.9%; with SK-MEL-28 melanoma, 83.5%.

For the compound `CCCOC(=O)C1c2cc3c(cc2CC(C)C1C(=O)OCCC)OCO3` (stereo not given), the growth is 108% in the assay on HCT-15 colon; 72% in the assay with HT29 colon; 85.6% in the assay on SNB-75 CNS; 98.9% in the assay on SNB-19 CNS; 95.2% in the assay on U251 CNS; 82.9% with PC-3 prostate. Further, the growth was 92.4% with SK-MEL-5 melanoma, 75.4% in the assay with UACC-62 melanoma, 65.4% with LOX IMVI melanoma and 103% in the assay on SK-MEL-28 melanoma.

In the case of `O=C(CCc1nc2sc3c(c2c(=O)[nH]1)CCC3)NCc1cn(-c2ccccc2)nc1-c1ccccc1`, the growth is 86% with HCT-15 colon; 83.3% in the assay on HT29 colon; -59% (active) in the assay with SNB-75 CNS; 49.8% in the assay with SNB-19 CNS; 44% in the assay on U251 CNS; 29.9% in the assay on PC-3 prostate. Moreover, the growth with SK-MEL-5 melanoma was 72.5%; with UACC-62 melanoma, 88.6%; in the assay with LOX IMVI melanoma, 44%; in the assay on SK-MEL-28 melanoma, 79.1%.

Consider `COc1cc(/C=C/C(=O)c2ccc(NC(=O)CSc3nnc(-c4ccc(Cl)cc4)n3-c3ccccc3)cc2)cc(OC)c1OC`, for which the growth is 49.8% with HCT-15 colon; 74.8% with HT29 colon; 62.4% in the assay on SNB-75 CNS; 76.4% in the assay on SNB-19 CNS; 69.7% in the assay on U251 CNS; 69.7% in the assay with PC-3 prostate. Further, the growth with SK-MEL-5 melanoma is 55.8%; in the assay on UACC-62 melanoma, 68.5%; in the assay with LOX IMVI melanoma it was 73.9%; in the assay on SK-MEL-28 melanoma it was 97.1%.
